Source: PubChem
Most compounds without a hit are left out; they make up all but 2.4% or so of the library.
Pol eta inh-1 – inhibitors of human DNA polymerase eta; AID 588591; recombinant Pol eta, fluorescent DNA replication assay; 390,000 compounds, 1.2% hits; Q9Y253; Potency, µM (top dose mostly 114 µM), for inactives: at the highest dose activity change, negative = inhibition, most hits filed as inhibitors; note: % is set by controls: 0 for no effect and ±100 for the full control effect
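Pol eta at 10 nM preincubated with compounds 15 min at room temperature; reaction started with fluorescent substrate (50 nM final) and read kinetically at 0 and 10 min.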
FEN1 inh-1 – inhibitors of human flap endonuclease 1. Recombinant FEN1 flap cleavage, fluorescence, 15 min. Potency, µM (top dose mostly 114 µM), for the others: at the highest dose activity change, negative = inhibition, actives largely listed as inhibitors. 390,000 compounds, 0.35% hits. AID 588795; note: % is set by controls: 0 for no effect and ±100 for the full control effect; nearly all actives have a fitted effect of over 65% in size
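Potency values derive from four-parameter Hill fits of normalized qHTS data. The reaction used 10 nM FEN1 preincubated 15 min at room temperature with compound, then 50 nM DNA substrate, read at 0 and 15 min.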
WRN helicase inh-1 – WRN helicase (human) inhibition; WRN helicase unwinding, fluorescent forked duplex, kinetic; Potency, µM (top dose mostly 114 µM), for the others: at the top dose activity change, negative = inhibition, actives largely listed as inhibitors; 360,000 compounds, 0.46% hits; note: % is set by controls: 0 for no effect and ±100 for the full control effect; nearly all actives have a fitted effect of over 55% in size
Target sequence (Q14191 whole entry, looked up): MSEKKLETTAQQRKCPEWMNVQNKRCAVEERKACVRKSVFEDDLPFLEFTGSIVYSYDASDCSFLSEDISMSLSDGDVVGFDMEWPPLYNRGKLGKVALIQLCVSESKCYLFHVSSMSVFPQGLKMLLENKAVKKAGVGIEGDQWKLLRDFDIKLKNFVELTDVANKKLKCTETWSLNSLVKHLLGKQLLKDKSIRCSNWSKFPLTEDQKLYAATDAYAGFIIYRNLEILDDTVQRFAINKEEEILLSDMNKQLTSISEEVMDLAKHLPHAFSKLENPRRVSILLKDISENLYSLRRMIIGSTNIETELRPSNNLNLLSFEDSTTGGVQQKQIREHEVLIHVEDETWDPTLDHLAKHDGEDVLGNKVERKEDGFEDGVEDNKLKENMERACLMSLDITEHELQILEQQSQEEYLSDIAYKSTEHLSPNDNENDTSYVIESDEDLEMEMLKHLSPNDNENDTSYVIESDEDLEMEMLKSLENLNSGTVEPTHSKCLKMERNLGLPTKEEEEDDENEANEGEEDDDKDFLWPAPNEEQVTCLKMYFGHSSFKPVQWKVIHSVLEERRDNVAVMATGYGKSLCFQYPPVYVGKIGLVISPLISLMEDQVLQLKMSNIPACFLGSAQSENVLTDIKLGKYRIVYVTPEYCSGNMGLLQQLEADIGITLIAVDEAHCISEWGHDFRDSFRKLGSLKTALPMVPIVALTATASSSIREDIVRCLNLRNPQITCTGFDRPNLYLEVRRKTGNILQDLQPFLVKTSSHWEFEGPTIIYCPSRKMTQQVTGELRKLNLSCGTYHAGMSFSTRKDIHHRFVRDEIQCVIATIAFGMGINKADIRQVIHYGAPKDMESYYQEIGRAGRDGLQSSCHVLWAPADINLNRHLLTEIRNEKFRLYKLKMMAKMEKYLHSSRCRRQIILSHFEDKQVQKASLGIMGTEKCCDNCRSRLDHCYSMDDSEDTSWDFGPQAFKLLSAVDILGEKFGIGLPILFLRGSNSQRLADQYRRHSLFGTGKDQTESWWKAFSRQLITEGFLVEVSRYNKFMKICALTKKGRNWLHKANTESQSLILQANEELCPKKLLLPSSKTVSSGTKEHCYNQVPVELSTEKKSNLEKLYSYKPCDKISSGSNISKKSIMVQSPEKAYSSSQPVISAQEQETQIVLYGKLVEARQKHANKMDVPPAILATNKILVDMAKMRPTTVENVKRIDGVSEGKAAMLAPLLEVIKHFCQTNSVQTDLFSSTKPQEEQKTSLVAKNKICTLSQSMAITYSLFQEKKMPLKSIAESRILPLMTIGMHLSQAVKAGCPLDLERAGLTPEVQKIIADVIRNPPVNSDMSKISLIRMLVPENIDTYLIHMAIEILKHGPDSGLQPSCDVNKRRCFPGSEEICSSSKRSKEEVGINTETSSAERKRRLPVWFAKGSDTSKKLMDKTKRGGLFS
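Kinetic fluorescence helicase assay: unwinding of a quenched forked DNA duplex (100 nM final) with 2 mM ATP final raises red fluorescence (525/598 nm). Compounds sat 15 min at room temperature with 20 nM WRN beforehand.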
Pol iota inh – DNA polymerase iota (human) inhibition. Q9UNA4. Pol iota fluorescent replication assay, 10 min. Potency, µM (titrated, usually from 115 µM), for inactives: at the highest dose activity, negative = inhibition, hits mostly inhibitors. 390,000 compounds, 1% hits
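Pol iota at 10 nM preincubated 15 min with compounds at room temperature; reaction started with fluorescent substrate, 50 nM final. Fluorescence read kinetically at 0 and 10 min; buffer-only wells as negative control.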
Pol beta inh – DNA polymerase beta (human) inhibition; 340,000 compounds, 1.3% hits; AID 485314; P06746; Pol beta primer extension/strand displacement, fluorescence kinetic; Potency, µM (doses to about 114 µM), without a hit: top-dose activity change, negative = inhibition, usual class: inhibitors; note: % is set by controls: 0 for no effect and ±100 for the full control effect
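Enzyme-only controls used 10 nM Pol beta; buffer lacking enzyme served as negative control. Compound preincubated 15 min, then 50 nM substrate added; 0 and 10 min reads at room temperature.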
Pol kappa inh-1 – blocks human DNA polymerase kappa activity. Q9UBT6. purified Pol kappa, fluorescent DNA synthesis assay, 10 min. Potency, µM (titrated, usually from 107 µM), without a hit: at the highest dose activity, negative = inhibition, most hits filed as inhibitors. 400,000 compounds, 0.53% hits. AID 588579; note: % is set by controls: 0 for no effect and ±100 for the full control effect
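Here, compound and 10 nM enzyme are combined for 15 min at room temperature; adding 50 nM substrate (final) starts DNA synthesis, tracked by fluorescence at 0 and 10 min against buffer-only wells.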
PGK validate – TbPGK inhibition, hit validation; shares compounds with Pol kappa inh-1; TbPGK coupled GAPDH assay, Kinase-Glo luminescence; Potency, µM (top dose mostly 57.5 µM), for inactives: top-dose activity change, negative = inhibition, hits mostly inhibitors; 500 compounds, 79% hits; AID 686980; note: % is set by controls: 0 for no effect and ±100 for the full control effect; nearly all actives have a fitted effect of over 65% in size
POLI cherry-pick – Inhibitors of human DNA polymerase iota, confirmation; shares compounds with Pol kappa inh-1; Pol iota primer extension, TAMRA/BHQ fluorescence; Potency, µM, actives largely listed as inhibitors; 1,500 compounds, 77% hits; AID 720496
Pol kappa inh-2 – Pol kappa (human) inhibition, cherry-pick confirmation; shares compounds with Pol eta inh-1; Potency, µM, most hits filed as inhibitors; purified Pol-kappa, fluorescent strand-displacement substrate; 920 compounds, 76% hits
Pol eta inh-2 – Pol eta (human) inhibition, cherry-pick confirmation. Potency, µM, hits mostly inhibitors. 2,600 compounds, 64% hits. shares compounds with Pol eta inh-1. Pol eta primer extension, TAMRA/BHQ fluorescence, 10 min
FEN1 inh-2 – FEN1 inhibition, cherry-pick retest | 880 compounds, 79% hits | AID 720498 | shares compounds with FEN1 inh-1 | Potency, µM, hits mostly inhibitors | FEN1 flap cleavage, TAMRA/BHQ2 fluorogenic DNA substrate; note: nearly all actives have a fitted effect of over 60% in size
WRN helicase inh-2 – WRN helicase inhibition, cherry-pick retest. shares compounds with WRN helicase inh-1. WRN helicase DNA unwinding, fluorescence kinetic. Potency, µM (series often up to 57.1 µM), without a hit: at the top dose activity, negative = inhibition, usual class: inhibitors. 610 compounds, 63% hits. AID 720497; note: nearly all actives have a fitted effect of over 65% in size
TO displacement – binds DNA, flagged in WRN inhibitor counterscreen | AID 720499 | thiazole orange DNA binding displacement, fluorescence | Potency, µM (top dose mostly 57.1 µM), without a hit: top-dose activity change, negative = inhibition, actives largely listed as inhibitors | shares compounds with WRN helicase inh-1 | 610 compounds, 10% hits;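 note: drop in dye fluorescence marks compound binding to DNA; % is set by controls: 0 for no effect and ±100 for the full control effect; nearly all actives have a fitted effect of over 60% in size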
BLM helicase inh – blocks human BLM helicase in WRN counterscreen. shares compounds with WRN helicase inh-1. Recombinant BLM helicase DNA unwinding, red fluorescence. Potency, µM (doses to about 57.1 µM), for the others: top-dose activity change, negative = inhibition, actives largely listed as inhibitors. 610 compounds, 60% hits. AID 720503; note: nearly all actives have a fitted effect of over 60% in size
* marks the source's active call; other numbers are inactive results; i = inactive; ? = inconclusive; / = no result shown; ! = not active in a repeat; [ ] = dose if it differs, or a comment. Calls come from the whole dose curve; as a rule, active = well fitted curve in the direction sought with a large enough effect; inconclusive = small, poorly fitted or top-dose-only effect, or another doubt; inactive = no such curve, though single readings can be large; an effect the other way counts as inactive or inconclusive. Potency is the fitted concentration of half-maximal effect.

SMILES	Pol eta inh-1	FEN1 inh-1	WRN helicase inh-1	Pol iota inh	Pol beta inh	Pol kappa inh-1	POLI cherry-pick	Pol eta inh-2	WRN helicase inh-2	TO displacement	BLM helicase inh	others
N#CNC(=O)c1ccc(-n2cccc2/C=C2\NC(=O)N(CC(=O)Nc3ccc(Cl)cc3)C2=O)cc1	/	/	/	/	/	/	6.7*	?	4.29µM*	?	0.961µM*	Pol kappa inh-2=4.74*;FEN1 inh-2=23.9*
Cc1ccc(S(=O)(=O)N2CCN(C(=O)c3cc4c(s3)CCCC4)CC2)cc1	-18.7%	17.4%	-2.7%	-7.5%	/	-1.4%	/	/	/	/	/
Cc1nn(-c2ccccc2)c2nc(=O)n(-c3ccccc3)cc12	-4.2%	-4.1%	?	?	29.7%	-8.7%	/	/	-16.8%	-0.2%	-13.1%
COc1ccc(C(CC(=O)Nc2ccc(OC)c(OC)c2)N2Cc3ccccc3C2=O)cc1 (stereo unspecified)	4.1%	0.1%	/	7.9%	3.8%	-6.1%[60.1 µM]	/	/	/	/	/
CC1OC2(C)OC(=N)C1(C#N)C(C#N)(C#N)C2c1ccccc1 (stereo unspecified)	?	1.0%	-19.6%	20.9%	-3.0%	-7.0%	/	/	/	/	/
COc1ccc(/C=c2\sc3nc(=O)c(C)nn3c2=O)c(OC)c1	15.3%	16.6%	1.1%	0.6%	-8.1%	-12.0%	/	/	/	/	/
COc1ccc(S(=O)(=O)N2CCN(C(=O)c3cc4c(s3)CCC4)CC2)cc1	2.24µM*	44.7µM*	35.5µM*	2.82µM*	/	28.2µM*	2.99*	7.57*	7.64µM*	?	1.08µM*	Pol kappa inh-2=2.99*;FEN1 inh-2=75.7*
O=C(O)c1ccccc1-c1c2cc(I)c(=O)c(I)c-2oc2c(I)c(O)c(I)cc12	15.8µM*	39.8µM*	4.74µM*	12.6µM*	/	22.4µM*	18.9*	67.5*	21.5µM*	i	19.2µM*	PGK validate=10.3µM*;Pol kappa inh-2=29.9*;FEN1 inh-2=37.9*
COc1cc(NC(=O)c2noc3c2CCC3)c(OC)cc1Cl	17.8µM*	?	?	?	10µM*	31.6µM*	37.7*	37.9*	?	-4.7%	21.5µM*
COc1ccc(C2C=C(c3ccccc3)Nc3nc(NC(=O)c4cccc([N+](=O)[O-])c4)nn32)cc1 (stereo unspecified)	-4.9%	-3.3%	/	38.7%	13.1%	0.0%	/	/	/	/	/
CCc1cc(=O)oc2cc(C)c(CN3CCCC3)c(O)c12	22.4µM*	25.1µM*	31.6µM*	3.16µM*	7.94µM*	8.91µM*	?	30.1*	15.2µM*	24.1µM*	3.83µM*	Pol kappa inh-2=23.8*
O=C(O)c1cc(N2N=C(C(F)(F)F)/C(=C/C=C/c3ccco3)C2=O)ccc1Cl	-98.9%	3.16µM*	0.844µM*	1.12µM*	0.631µM*	1.12µM*	0.752*	0.675*	1.36µM*	-13.6%	0.607µM*	PGK validate=0.58µM*;Pol kappa inh-2=0.119*;FEN1 inh-2=3.79*
Cc1cc2[nH]c(=O)c(=O)[nH]c2cc1S(=O)(=O)N1CCN(c2ccccc2F)CC1	-9.4%	6.1%	-1.4%	7.5%	-2.1%	3.8%	/	/	/	/	/
CCn1c(SCc2nc3sc(C(=O)O)c(C)c3c(=O)[nH]2)nc2ccccc21	0.708µM*	12.6µM*	20µM*	2.82µM*	8.91µM*	3.55µM*	9.47*	2.69*	6.81µM*	12.1µM*	19.2µM*	PGK validate=?;FEN1 inh-2=21.3*
COc1ccc(C(=O)c2cn(CC(=O)Nc3ccc4c(c3)OCCO4)c3ccc(OC)cc3c2=O)cc1	?	39.8µM*	/	14.1µM*	8.91µM*	?	7.52*	?	12.1µM*	7.64µM*	7.64µM*	Pol kappa inh-2=5.97*
O=C(CSc1n[nH]c(=O)[nH]c1=O)Nc1ccc2c(c1)C(=O)c1ccccc1C2=O	8.91µM*	28.2µM*	31.6µM*	?	2.82µM*	-41.8%	26.7*	19*	8.57µM*	12.1µM*	4.29µM*	PGK validate=3.26µM*;Pol kappa inh-2=23.8*
CS(=O)(=O)N1CCC(N2CCN(Cc3ccccc3)C(=O)C2=O)CC1	-12.2%	-0.1%	/	26.9%	16.9%	25.5%	/	/	/	/	/
CCN(CC)CCCNc1ccc2ncn3c4ccc(O)cc4c(=O)c1c23	?	10µM*	25.1µM*	?	/	79.4µM*	42.3*	/	21.5µM*	i	-62.5%	FEN1 inh-2=8.49*
CCn1c(O)c(/C=C/C=C/C=Nc2ccccc2)sc1=S	-12.4%	11.7%	-27.5%	?	1.4%	-25.9%	/	/	/	/	/
CCCCOc1ccc(OC(=O)c2sc3ncn(Cc4cccc(F)c4)c(=O)c3c2C)cc1	-21.3%	5.5%	/	8.4%	0.2%	-7.2%[60.1 µM]	/	/	/	/	/
Cc1ccc(C)n1/N=C1/NC(=O)CS1	2.24µM*	31.6µM*	15.8µM*	2.51µM*	17.8µM*	10µM*	42.3*	30.1*	24.1µM*	-9.5%	5.41µM*	PGK validate=?
CCOc1ccc(-n2c(=O)c3c(C)c(C)sc3n(CC(=O)NCCc3ccccc3)c2=O)cc1	/	15.2%	/	-12.2%	0.6%	-10.1%	/	/	/	/	/
O=c1cc(N2CCNCC2)nc2sc(-c3ccncc3)nn12	/	/	/	/	/	/	26.7*	75.7*	6.07µM*	6.81µM*	1.21µM*
O=C(NC1(C(F)(F)F)NC(=O)N(CCc2ccccc2)C1=O)c1ccccc1Cl (stereo unspecified)	-13.4%	-24.2%	/	-16.7%	27.5%	-15.3%	/	/	/	/	/
